In PubChem BioAssay (NCATS):
Where “and” joins values, the source holds several entries; their conditions need not be identical. Equal values may be shown once. Inconclusive results are not listed. A call without a number means that no potency is given here. Calls of active or inactive are those of the source. Calls come from the whole dose curve.

Biological target: Retinoic acid receptor RXR-alpha (Homo sapiens) (UniProt P19793)
Assay: qHTS assay for small molecule agonists of retinoid X receptor alpha signaling (AID 588544)
Conditions: HEK293T RXRa-UAS-bla, beta-lactamase reporter, 18 h; series mostly up to 76.7 µM
Description: NIH Chemical Genomics Center [NCGC] U.S. Environmental Protection Agency [EPA] National Institutes of Environmental Health Sciences [NIEHS] National Toxicology Program [NTP] NCGC Assay Overview The Retinoid X receptor (RXR), a nuclear hormone receptor is expressed in liver, spleen, placenta, epidermis, central nervous system. These receptors are able to form homo and heterodimers with other nuclear receptors and due to this heterodimerizing ability, RXR functions as master regulators producing diverse physiological effects. Three subtypes of RXR exist; alpha, beta and gamma. Retinoid X receptor alpha (RXR-alpha) has potential roles in metabolic signaling pathways, skin alopecia, dermal cysts, cardiac development, insulin sensitization etc. Therefore screening environmental chemicals on RXR-alpha signaling can be used for the studies focused on such therapeutic applications.
NCGC Assay Protocol Summary Using a beta-lactamase reporter-gene under control of Retinoid X receptor--alpha (RXR-alpha) response element, a cell-based assay [GeneBLAzer (RXR-alpha -UAS-bla assay developed by Invitrogen] was used to measure RXR-alpha ligands signaling. GeneBLAzer RXR-alpha -UAS-bla HEK293T cells were used with assay medium containing 2% charcoal-stripped FBS. The assay was performed in clear bottom black Greiner 1536-well plates. 9-cis-retinoic acid was used in the screen as the positive control. Library compounds were measured for their ability to stimulate the reporter gene activity. Compounds were screened in a titration series in 1536-well format. The fluorescence intensity (405 nm excitation, 460/530 nm emission) was measured using an EnVision plate reader. Data was normalized relative to 9-cis-retinoic acid control (500 nM, 100%), and DMSO only wells (basal, 0%). Concentration-response titration points for each compound were fitted to the Hill equation yielding concentrations of half-maximal stimulation (EC50) and maximal response (efficacy) values. qHTS protocol for RXR-alpha beta-lactamase assay in agonist mode [Step] [Parameter] [Value] [Description] 1. Reagent; 6 uL; 2500 cells/well 2. Incubation; 37 C for 4 hrs 3. Compounds; 23 nL; 0.59 nM to 92 uM 4. Controls (9-cis-retinoic acid); 23 nL, - One column with dose response, start 38 uM, 1:3 dilutions in duplicates - Final concentrations of 500 nM and 50 nM in two columns 5. Incubation; 37 C for 18 hrs 6. Detection reagent; 1 uL of CCF4-dye 7. Incubation; RT for 2 hrs 8. Detection; Fluorescence; Envision plate reader

Chain of Retinoic acid receptor RXR-alpha (Homo sapiens) (P19793 whole entry, looked up): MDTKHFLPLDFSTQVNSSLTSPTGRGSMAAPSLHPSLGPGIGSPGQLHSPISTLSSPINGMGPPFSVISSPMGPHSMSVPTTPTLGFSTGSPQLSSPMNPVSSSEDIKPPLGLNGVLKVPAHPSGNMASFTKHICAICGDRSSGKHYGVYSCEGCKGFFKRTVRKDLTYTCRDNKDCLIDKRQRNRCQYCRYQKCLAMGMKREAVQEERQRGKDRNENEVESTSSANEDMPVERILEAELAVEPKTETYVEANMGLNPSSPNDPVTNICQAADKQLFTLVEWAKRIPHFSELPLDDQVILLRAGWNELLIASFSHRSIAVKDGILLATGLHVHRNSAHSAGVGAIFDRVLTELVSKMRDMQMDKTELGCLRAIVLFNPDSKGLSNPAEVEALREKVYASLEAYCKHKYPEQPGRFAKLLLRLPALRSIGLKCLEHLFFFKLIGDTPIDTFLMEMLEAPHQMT

SMILES	Potency
c1ccc2c(c1)Nc1ccccc1S2	inactive
CNCC(O)c1ccc(O)cc1 (stereo not given)	inactive
CCCC(C)(COC(N)=O)COC(=O)NC(C)C (stereo not given)	inactive
C[C@]12CCC(=O)C(O)=C1CC[C@@H]1[C@@H]2CC[C@]2(C)C(=O)CC[C@@H]12	inactive
CC(C)(C)CC(C)(C)c1ccc(O)cc1	inactive
CCn1cc(C(=O)O)c(=O)c2ccc(C)nc21	inactive
Oc1ccc(Cl)cc1Cc1ccccc1	35.5 µM (active) and 39.8 µM (active)
NCC(O)c1ccc(O)cc1 (stereo not given)	inactive
Nc1ccncc1	inactive
CCOP(=S)(OCC)Oc1cc(C)nc(C(C)C)n1	inactive
